We go through 155 variants from a collection of fitness landscapes (doi:10.1016/j.celrep.2020.107928).

B1: Caulobacter ParB omega fusion; a variant is named by its letters at X, in order, B8GW30 (parent)
chain: MESVVVGEPGMSEGRRGLGRGLSALLGEVDAAPAQAPGEQLGGSREAPIEILQRNPDQPRRTFREEDLEDLSNSIREKGVLQPILVRPSPDTAGEYQIVAGERAWRAAQRAGLKTVPIMVRELDDLAVLEIGIIENVQRADLNVLEEALSYKVLMEKFERTQENIAQTIGKSXSHVANXMRLLXLPDEVQSYLVSGELTAXHARAIAAAADPVALAKQIIEGGLSVRETEALARKAPNLSAGKSKGGRPPRVKDTDTQALESDLSSVLGLDVSIDHRGSTGTLTITYATLEQLDDLCNRLTRGI

In all, about 81,000 sequences were measured (“one-hybrid fitness for binding parS DNA”: median about -0.17, highest 2% from about 0.51 on). Shown is part of a subset that was picked to be rich in the highest values. Some results are limits rather than exact numbers.

In this assay the parent is B1. The experiment in a line: one-hybrid fitness for binding parS DNA (scaled: cognate 1, non-cognate 0); higher = stronger binding. The following applies: with parS DNA site. The method, boiled down:
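Bacterial one-hybrid selection in E. coli USO rpoZ- hisB- pyrF- with a HIS3 reporter carrying the site 19 bp from the promoter, screening Caulobacter ParB libraries with four specificity codons randomised (NNS). Cells grew 48 hours at 37°C on M9-minus-histidine plus 0.1 mM IPTG and 5 mM 3-AT. Plasmids before and after selection were Illumina-sequenced, three replicate libraries pooled, and variants under 10 reads dropped. Fitness is the log change in variant-to-wild-type read ratio, rescaled to cognate 1, non-cognate 0.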
Turning to RAKF, the “one-hybrid fitness for binding parS DNA” value worked out at 0.385.
In the case of WVHG it was no more than 0.2; in that of RCEL, no more than 0.2.
In the case of THTA it was no more than 0.2.
For the variant PWVT, the “one-hybrid fitness for binding parS DNA” value is no more than 0.2.
To RVMM belongs 0.287; to RVML, no more than 0.2; to RVMY, 0.455.
To RVMC belongs 0.95; to RVMP, no more than 0.2; to RVMH, no more than 0.2.
In the case of RVMD it was no more than 0.2.
RVMS: the “one-hybrid fitness for binding parS DNA” value is 0.997.
For RVMG, the “one-hybrid fitness for binding parS DNA” value was 0.971.
To RVMT belongs 0.885.
To RVMF belongs 0.243; to RVMN, 0.388; to KMVW, no more than 0.2.
To WMRR belongs no more than 0.2.
As for ALEF, the “one-hybrid fitness for binding parS DNA” value was no more than 0.2.
To ADCS belongs no more than 0.2.
Turning to VPDS, the “one-hybrid fitness for binding parS DNA” value is no more than 0.2.
Take RAVA: the “one-hybrid fitness for binding parS DNA” value is 0.542.
In the case of AAKA it was no more than 0.2; in that of RAKA, 0.737.
Turning to VWKI, the “one-hybrid fitness for binding parS DNA” value was no more than 0.2.
In the case of LDDF, the “one-hybrid fitness for binding parS DNA” value was no more than 0.2.
With DYKA, the “one-hybrid fitness for binding parS DNA” value was no more than 0.2.
With EYSA, the “one-hybrid fitness for binding parS DNA” value was no more than 0.2.
In the case of RYKA it was 0.793; in that of RYSA, 0.535; in that of NYSA, no more than 0.2.
In the case of RYWA, the “one-hybrid fitness for binding parS DNA” value was determined as 0.554.
Take RYVA: the “one-hybrid fitness for binding parS DNA” value was determined as 0.508.
As for RYLA, the “one-hybrid fitness for binding parS DNA” value is 0.608.
In the case of NYLA, the “one-hybrid fitness for binding parS DNA” value was no more than 0.2.
Turning to LTIQ, the “one-hybrid fitness for binding parS DNA” value is no more than 0.2.
As for LMSQ, the “one-hybrid fitness for binding parS DNA” value was no more than 0.2.
Take GCEC: the “one-hybrid fitness for binding parS DNA” value is no more than 0.2.
For the variant QYSE, the “one-hybrid fitness for binding parS DNA” value was no more than 0.2.
In the case of MSRC, the “one-hybrid fitness for binding parS DNA” value is no more than 0.2.
In the case of RYHA it was 0.545; in that of RYGA, 0.539.
In the case of SYQA it was no more than 0.2; in that of RYIA, 0.496.
Turning to RYRA, the “one-hybrid fitness for binding parS DNA” value was 0.727.
To AYGA belongs no more than 0.2; to PYQA, no more than 0.2.
Regarding NYRA, the “one-hybrid fitness for binding parS DNA” value is no more than 0.2.
For the variant RYQA, the “one-hybrid fitness for binding parS DNA” value came to 0.562.
To SYGA belongs no more than 0.2.
With KHQR, the “one-hybrid fitness for binding parS DNA” value is no more than 0.2.
To QHCK belongs no more than 0.2; to PRPC, no more than 0.2; to YWNN, no more than 0.2.
In the case of YYMS it was no more than 0.2; in that of ILCT, no more than 0.2; in that of TTSA, no more than 0.2.
In the case of RYYA it was 0.522; in that of RYCA, 0.46.
As for RYPA, the “one-hybrid fitness for binding parS DNA” value turned out to be 0.212.
To TDNY belongs no more than 0.2; to RGDS, 0.551; to RGND, no more than 0.2.
Regarding RGDN, the “one-hybrid fitness for binding parS DNA” value was no more than 0.2.
Take RGDP: the “one-hybrid fitness for binding parS DNA” value was no more than 0.2.
For RGNS, the “one-hybrid fitness for binding parS DNA” value was 0.862.
In the case of RGNP it was no more than 0.2; in that of NNTG, no more than 0.2; in that of LAFI, no more than 0.2.
TKPY: the “one-hybrid fitness for binding parS DNA” value was no more than 0.2.
In the case of ASRG it was no more than 0.2.
To TAAN belongs no more than 0.2; to VRSP, no more than 0.2.
For TLKS, the “one-hybrid fitness for binding parS DNA” value was no more than 0.2.
To RIIS belongs 0.994.
In the case of RIID it was no more than 0.2; in that of RIPS, 0.812.
To RIIP belongs no more than 0.2; to RIPH, no more than 0.2.
As for RIPD, the “one-hybrid fitness for binding parS DNA” value was no more than 0.2.
In the case of QKRS, the “one-hybrid fitness for binding parS DNA” value is no more than 0.2.
In the case of YTMT it was no more than 0.2; in that of HPWL, no more than 0.2; in that of RNVG, 0.619.
In the case of RNKQ it was no more than 0.2.
To RNVK belongs no more than 0.2.
With RNVQ, the “one-hybrid fitness for binding parS DNA” value is no more than 0.2.
To RNKG belongs 0.941; to RNKK, no more than 0.2.
On to MYPT, for which the “one-hybrid fitness for binding parS DNA” value was no more than 0.2.
Take REFV: the “one-hybrid fitness for binding parS DNA” value is no more than 0.2.
In the case of RNMP it was no more than 0.2; in that of RNMK, no more than 0.2; in that of RNMY, 0.325.
On to RNMS, for which the “one-hybrid fitness for binding parS DNA” value came to 0.868.
In the case of RNML it was no more than 0.2; in that of RNMG, 0.819; in that of RNMF, no more than 0.2.
To RNMT belongs 0.678; to RNMN, 0.299.
Consider RNMD, for which the “one-hybrid fitness for binding parS DNA” value is no more than 0.2.
On to RNMH, for which the “one-hybrid fitness for binding parS DNA” value is no more than 0.2.
Consider RNMC, for which the “one-hybrid fitness for binding parS DNA” value is 0.745.
In the case of GRCA it was no more than 0.2; in that of PERA, no more than 0.2; in that of TDEN, no more than 0.2.
In the case of YRHT it was no more than 0.2; in that of VWAT, no more than 0.2; in that of VNSR, no more than 0.2.
To FTWC belongs no more than 0.2; to RYAN, 0.387.
Take RYAD: the “one-hybrid fitness for binding parS DNA” value was no more than 0.2.
To RYFT belongs 0.792; to RYFF, 0.256; to RYFD, no more than 0.2.
As to RYAT, the “one-hybrid fitness for binding parS DNA” value is 0.899.
In the case of NHVC, the “one-hybrid fitness for binding parS DNA” value was no more than 0.2.
To AYMK belongs no more than 0.2.
To PDKP belongs no more than 0.2; to YYNR, no more than 0.2.
To TQLI belongs no more than 0.2; to KLHC, no more than 0.2; to YNTM, no more than 0.2.
On to RHNI, for which the “one-hybrid fitness for binding parS DNA” value is no more than 0.2.
For RKVN, the “one-hybrid fitness for binding parS DNA” value was found to be 0.36.
In the case of RKKN it was 0.356; in that of RKVS, 0.967.
To RKVH belongs no more than 0.2.
In the case of RKKH it was 0.317; in that of RKKS, 0.69.
With QPGI, the “one-hybrid fitness for binding parS DNA” value was no more than 0.2.
In the case of QTTR it was no more than 0.2; in that of DASR, no more than 0.2.
To WTNT belongs no more than 0.2.
With MFKT, the “one-hybrid fitness for binding parS DNA” value was no more than 0.2.
In the case of CHQS it was no more than 0.2.
To PYYS belongs no more than 0.2.
As for RHNE, the “one-hybrid fitness for binding parS DNA” value was no more than 0.2.
Consider RHDR, for which the “one-hybrid fitness for binding parS DNA” value is no more than 0.2.
To RHNQ belongs no more than 0.2; to RHNT, 0.857; to RHDT, 0.791.
In the case of RHDK it was no more than 0.2; in that of TAQY, no more than 0.2; in that of WPVT, no more than 0.2.
To QWVG belongs no more than 0.2; to YAIL, no more than 0.2; to KTMW, no more than 0.2.
Take TMYG: the “one-hybrid fitness for binding parS DNA” value is no more than 0.2.
In the case of RLVC it was 0.962; in that of RLVM, 0.295.
In the case of RLKM it was 0.399; in that of RLVR, no more than 0.2.
To RLKC belongs 0.835.
